Hits are enriched below; roughly 3.5% of the tested compounds scored in any of these assays.
NS1 inh = influenza NS1 inhibition | Potency, µM (highest dose often 46.1 µM), inactives show at the highest dose activity, positive = more growth | 270,000 tested, 0.4% active; calls by dose curve; note: actives are rising curves; nearly all actives have a fitted effect of over 50% in size
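Recovery from NS1-induced slow growth read by OD600 in budding yeast switched to galactose assay medium (pH 6.0, -URA) at 1:100 dilution. Compound 23 nl per well; the matching strain lacking NS1 serves as control.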
Giardia FBPA inh-1 = Giardia lamblia aldolase inhibition; A8B2U2; purified Giardia FBPA; Potency, µM (doses to about 59.6 µM), without a hit: at the top dose activity, negative = inhibition, hits mostly inhibitors; 290,000 tested, 0.71% active; AID 2451; note: % is set by controls: 0 for no effect and ±100 for the full control effect; nearly all actives have a fitted effect of over 55% in size
Target sequence (A8B2U2 whole entry, looked up): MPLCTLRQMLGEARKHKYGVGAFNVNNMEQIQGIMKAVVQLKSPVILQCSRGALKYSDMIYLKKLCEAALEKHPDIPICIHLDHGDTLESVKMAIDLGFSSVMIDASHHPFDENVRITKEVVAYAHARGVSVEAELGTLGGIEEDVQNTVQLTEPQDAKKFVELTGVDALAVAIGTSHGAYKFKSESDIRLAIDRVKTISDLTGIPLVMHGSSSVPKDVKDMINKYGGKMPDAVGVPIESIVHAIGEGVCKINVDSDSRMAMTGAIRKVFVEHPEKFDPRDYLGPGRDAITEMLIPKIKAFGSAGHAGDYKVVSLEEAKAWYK
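40 nM FBPA preincubated 10 min at RT with compound (up to 57.5 uM final), then substrate plus GAPDH/TPI/NAD/arsenate coupling and diaphorase/resazurin added. Fluorescence read after 20 min at RT, 525/598 nm.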
Sm TGR block = S. mansoni TGR enzyme inhibition | Q962Y6 | purified TGR, DTNB reduction, TNB absorbance 405 nm | Potency, µM (highest dose often 114 µM), inactives show top-dose activity change, negative = inhibition, hits mostly inhibitors | 360,000 tested, 3% active; note: % is set by controls: 0 for no effect and ±100 for the full control effect; nearly all actives have a fitted effect of over 60% in size
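Kinetic colorimetric format: TGR-catalysed, NADPH-driven DTNB reduction monitored via TNB absorbance. Enzyme dispensed at 20 nM; compound exposure 15 min at room temperature before reaction start.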
RE007 growth inh = less growth of the S. pombe RE007 Vpr strain; S. pombe RE007 Vpr strain, BacTiter-Glo ATP luminescence, 24 h; Potency, µM (doses to about 92.2 µM), without a hit: at the highest dose activity change, negative = less growth, most hits filed as inhibitors; 360,000 tested, 0.21% active; active = well fitted falling curve with a large enough effect; inconclusive = small, poorly fitted or top-dose-only effect; inactive = no such curve, though single readings can be large or run the other way; note: % is set by controls: 0 for no effect and ±100 for the full control effect; nearly all actives have a fitted effect of over 50% in size
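Fission yeast strain RE007, carrying one chromosomally integrated HIV-1 vpr copy, was seeded at OD 0.01 in PMG+AL medium with 23 nL pinned compound. After 24 h at 30 °C and 99% humidity, viability was read by BacTiter-Glo luminescence.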
TbPYK inhibitor = inhibitors of Trypanosoma brucei pyruvate kinase; TbPYK enzyme, Kinase-Glo Plus ATP luminescence, 45 min; Potency, µM (titrated, usually from 76.8 µM), inactives show at the highest dose activity, negative = inhibition, most hits filed as inhibitors; 410,000 tested, 0.12% active; note: % is set by controls: 0 for no effect and ±100 for the full control effect; nearly all actives have a fitted effect of over 50% in size
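Activity of T. brucei pyruvate kinase was followed by Kinase-Glo Plus luminescence after the enzyme reacted 45 min at room temperature with 130 uM ADP (final) and substrate. Test compounds were added before ADP at multiple concentrations.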
LmPK inh = inhibitors of Leishmania mexicana pyruvate kinase; Q27686; purified LmPK, Kinase-Glo ATP luminescence, 1 h; Potency, µM (highest dose often 57.5 µM), without a hit: top-dose activity change, negative = inhibition, most hits filed as inhibitors; 290,000 tested, 0.37% active; AID 1721; note: % is set by controls: 0 for no effect and ±100 for the full control effect
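Purified LmPK (0.1 nM) with 0.5 mM PEP and 0.1 mM ADP in imidazole buffer pH 7.2 with MgCl2/KCl, 1 h at room temperature. ATP formed was read by luciferase luminescence and normalized to no-enzyme and uninhibited controls.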
Giardia growth = Giardia lamblia growth inhibition; 1,500 tested, 5% active; Potency, µM (highest dose often 57.5 µM), without a hit: at the highest dose activity change, negative = inhibition, usual class: inhibitors; Giardia lamblia trophozoite growth inhibition; shares compounds with Giardia FBPA inh-1;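 note: trophozoites exposed to compound for 48 h at 37 °C; % is set by controls: 0 for no effect and ±100 for the full control effect; nearly all actives have a fitted effect of over 70% in size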
Mammalian tox = counter-screen for Giardia aldolase inhibitors: mammalian cell toxicity. shares compounds with Giardia FBPA inh-1. mammalian cell viability counter-screen, qHTS. Potency, µM (series often up to 57.5 µM), for the others: at the top dose viability change, negative = toxicity, usual class: inhibitors. 1,500 tested, 4% active. AID 2786;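 note: Chinese hamster ovary cells used as mammalian cytotoxicity surrogate; viability measured as cellular ATP by luminescence; compound exposure lasted 48 h before reading; % is set by controls: 0 for no effect and ±100 for the full control effect; nearly all actives have a fitted effect of over 60% in size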
Giardia FBPA inh-2 = confirmation of Giardia fructose-bisphosphate aldolase inhibitors | shares compounds with Giardia FBPA inh-1 | purified Giardia aldolase enzyme activity, qHTS | Potency, µM (series often up to 57.5 µM), inactives show at the top dose activity change, negative = inhibition, most hits filed as inhibitors | 1,500 tested, 5% active; note: % is set by controls: 0 for no effect and ±100 for the full control effect; nearly all actives have a fitted effect of over 45% in size
Rabbit aldolase = rabbit FBP aldolase inhibition by Giardia aldolase hits. shares compounds with Giardia FBPA inh-1. Rabbit muscle FBPA enzyme inhibition, selectivity counter-screen. Potency, µM (series often up to 57.5 µM), for the others: top-dose activity, negative = inhibition, most hits filed as inhibitors. 1,500 tested, 4% active; note: % is set by controls: 0 for no effect and ±100 for the full control effect; nearly all actives have a fitted effect of over 60% in size
GAPDH coupling = counter-screen for Giardia aldolase inhibitors: GAPDH coupling enzyme; 1,500 tested, 6% active; GAPDH coupling enzyme counterscreen, biochemical, qHTS; Potency, µM (titrated, usually from 57.5 µM), for inactives: top-dose activity change, negative = inhibition, hits mostly inhibitors; shares compounds with Giardia FBPA inh-1; note: % is set by controls: 0 for no effect and ±100 for the full control effect; nearly all actives have a fitted effect of over 55% in size
An asterisk follows results filed as active; [ ] = another dose, or the depositor's remark. Unless noted, calls come from the whole dose curve; as a rule, active = well fitted curve in the direction sought with a large enough effect; inconclusive = small, poorly fitted or top-dose-only effect, or another doubt; inactive = no such curve, though single readings can be large; an effect the other way counts as inactive or inconclusive. Potency is the fitted concentration of half-maximal effect.

For O=C(C1CCCN(Cc2ccccc2F)C1)N1CCCCC1 (stereo not drawn) the results were NS1 inh 7.8%, Giardia FBPA inh-1 12.6µM*, Sm TGR block -1.8%, RE007 growth inh -12.6%, TbPYK inhibitor 23.9%, LmPK inh -2.8%, Giardia growth -3.0%[10.4 µM], Mammalian tox -6.5%, Giardia FBPA inh-2 4.1%, Rabbit aldolase 11.9% and GAPDH coupling 12.5%.
Cc1ccccc1N1CCN(CC(=O)Nc2nccs2)CC1 was read as NS1 inh 4.6%, Giardia FBPA inh-1 11.2µM*, Sm TGR block 0.0%, RE007 growth inh 8.1%, TbPYK inhibitor 1.2%, LmPK inh -0.4%, Giardia growth -15.3%, Mammalian tox -4.2%, Giardia FBPA inh-2 5.8%, Rabbit aldolase 6.3% and GAPDH coupling 6.1%.
Screening Brc1ccccc1OCCN1CCOCC1 returned NS1 inh 13.7%, Giardia FBPA inh-1 28.2µM*, Sm TGR block -1.5%, RE007 growth inh 5.1%, TbPYK inhibitor 17.2%, LmPK inh -1.6%, Giardia growth 31.5%, Mammalian tox -0.2%, Giardia FBPA inh-2 1.4%, Rabbit aldolase -6.9% and GAPDH coupling 6.9%.
`Cn1c(-c2cccc([N+](=O)[O-])c2)cnc1NCc1cccc(F)c1` gave NS1 inh -6.5%, Giardia FBPA inh-1 28.2µM*, Sm TGR block 4.1%, RE007 growth inh -4.8%, TbPYK inhibitor 20.4%, LmPK inh -11.2%, Giardia growth -8.5%[10.4 µM], Mammalian tox -21.1%, Giardia FBPA inh-2 -4.6%, Rabbit aldolase 3.0% and GAPDH coupling 4.9%.
Cc1ccccc1NC(=O)Cn1nc(-c2ccccc2)nc(Cc2ccccc2)c1=O was read as Sm TGR block -0.7% and TbPYK inhibitor -3.9%.
For Cc1ccc(/C=N/Nc2nncc(-c3ccccc3)n2)o1 the results were Giardia FBPA inh-1 -5.7%, Sm TGR block -2.0%, RE007 growth inh -18.9%, TbPYK inhibitor 1.7% and LmPK inh 1.3%.
For COc1ccc(N2CSC3=C(C#N)C(c4cccc(OC)c4OC)CC(=O)N3C2)cc1 (stereo not drawn) the results were NS1 inh -33.7%, Giardia FBPA inh-1 1.99µM*, Sm TGR block 22.4µM*, RE007 growth inh -7.6%, TbPYK inhibitor 12.6µM*, LmPK inh 12.8%, Giardia growth 14.7%, Mammalian tox 7.5%, Giardia FBPA inh-2 inconclusive, Rabbit aldolase inconclusive and GAPDH coupling inconclusive.
Screening CCN(Cc1ccccc1)c1ncnc2c1cnn2-c1ccc(F)cc1 returned Sm TGR block 10.6% and TbPYK inhibitor -0.2%.

High-throughput results from PubChem BioAssay.
